Shown are actives, neighbours in structure and some others; about 9.9% of the full set was active somewhere.
IL-1B inflam inh – inflammasome signaling inhibition, IL-1 beta readout; 360,000 compounds, 4.7% hits; AID 743279; activity change, % at 57.5 µM; THP-1 LPS/ATP IL-1B secretion, AlphaLISA, 16 h; hits give low values; in the data active = activity change below about -50%; inconclusive = mostly about -30% to -49%; also: % is scaled to controls: 0 for no effect and ±100 for the full control effect
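THP-1 cells pretreated 1 hr with compounds (up to 57.5 uM final), then stimulated with LPS (250 ng/mL final) plus ATP (1.25 mM final); secreted IL-1B measured by AlphaLISA after 16 hr, decreased signal indicating inhibition.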
KB-3-1 cytotox – kills parental KB-3-1 adenocarcinoma cells. KB-3-1 viability, CellTiter-Glo ATP luminescence, 72 h. 400,000 compounds, 1.4% hits. Potency, µM (doses to about 46.1 µM), usual class: cytotoxic. AID 1347075; also: potency is read from the fitted curve at half-maximal effect; % is scaled to controls: 0 for no effect and ±100 for the full control effect; nearly all actives have a fitted effect of over 60% in size
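Using CellTiter-Glo luminescence, growth of non-resistant KB-3-1 adenocarcinoma cells is assessed 72 h after pin-tool compound addition at 37 °C. Normalized responses across the concentration series yield fitted curves.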
SW480 rereplic – induces DNA re-replication in SW480 colon adenocarcinoma cells | SW480 DNA re-replication, Hoechst DNA content imaging, 48 h | Potency, µM (top dose mostly 46.1 µM), for inactives: at the highest dose re-replication activation, most hits filed as activators | 340,000 compounds, 1.8% hits; also: potency is read from the fitted curve at half-maximal effect; % of control where 0% means no effect; nearly all actives have a fitted effect of over 55% in size
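DNA re-replication was detected as more nuclei of elevated Hoechst intensity after 48 hr exposure to compound (23 nL pinned per well of 250 cells).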
MCF10A rereplic – inducers of DNA re-replication in MCF 10A breast cells; AID 624296; 350,000 compounds, 2.9% hits; MCF 10A DNA re-replication, Hoechst nuclear intensity, 48 h; Potency, µM (series often up to 46.1 µM), inactives show at the highest dose activity, positive = re-replication, most hits filed as activators; also: potency is read from the fitted curve at half-maximal effect; % of control where 0% means no effect; nearly all actives have a fitted effect of over 50% in size
KB-V1 MDR tox – kills drug-selected multidrug resistant KB-V1 cells; KB-V1 MDR cells viability, CellTiter-Glo, 72 h; Potency, µM (top dose mostly 46.1 µM), usual class: cytotoxic; 400,000 compounds, 3.4% hits; also: potency is read from the fitted curve at half-maximal effect; % is scaled to controls: 0 for no effect and ±100 for the full control effect; nearly all actives have a fitted effect of over 60% in size
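Potencies derive from concentration-effect curves fitted to normalized luminescence (CellTiter-Glo) of KB-V1 cells treated for 72 h at 37 degrees C in phenol-red-free DMEM containing 10% FBS.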
The depositor's hits bear a star; [ ] = dose if it differs, or a comment. Unless noted, calls follow the shape of the dose curve; as a rule, active = well fitted curve in the direction sought with a large enough effect; inconclusive = small, poorly fitted or top-dose-only effect, or another doubt; inactive = no such curve, though single readings can be large; an effect the other way counts as inactive or inconclusive.

How did COC(=O)C[C@@H]1C[C@H]2c3cc(NS(C)(=O)=O)ccc3O[C@H]2[C@H](CO)O1 do in these assays?
IL-1B inflam inh: 16.4; KB-3-1 cytotox: inactive; KB-V1 MDR tox: inactive

What do the screens show for `COc1ccc(-c2cnc(N)nc2-c2ccc(OC)cc2O)cc1`?
IL-1B inflam inh: -72.7*; KB-3-1 cytotox: inactive; SW480 rereplic: 0.1%; MCF10A rereplic: 15.3%; KB-V1 MDR tox: inactive

Results for COc1ccc2c(c1)CC(C(=O)Nc1ccc(Br)c(C)c1)CO2 (stereo unspecified) ?
KB-3-1 cytotox: inactive; KB-V1 MDR tox: inactive

What do the screens show for `O=c1[nH]c(/C=C/c2ccccc2F)nc2ccccc12`?
IL-1B inflam inh: 33.8; KB-3-1 cytotox: 4.61µM*; SW480 rereplic: 3.66µM*; MCF10A rereplic: 8.2µM*; KB-V1 MDR tox: 2.59µM*

What do the screens show for `O=C(Nc1ccccc1)C1=C[C@@H](C2CCCCC2)C[C@@H](OCCCCO)O1`?
IL-1B inflam inh: inconclusive; KB-3-1 cytotox: inactive; SW480 rereplic: -9.3%; MCF10A rereplic: inconclusive; KB-V1 MDR tox: inactive

How did O=C(N/N=C/c1cc([N+](=O)[O-])ccc1O)C12CC3CC(CC(C3)C1)C2 do in these assays?
IL-1B inflam inh: 161.2; KB-3-1 cytotox: inconclusive; SW480 rereplic: inconclusive; MCF10A rereplic: 7.31µM*; KB-V1 MDR tox: inactive

What do the screens show for `CCCCOC(=O)n1c(SCC(=O)N(C)C)nc2ccccc21`?
IL-1B inflam inh: 0.0; KB-3-1 cytotox: inactive; SW480 rereplic: -3.1%; MCF10A rereplic: -5.9%; KB-V1 MDR tox: 16.4µM*

Results for c1ccc(Oc2c3ccccc3nc3ccccc23)cc1 ?
IL-1B inflam inh: 11.1; KB-3-1 cytotox: inconclusive; SW480 rereplic: inconclusive; MCF10A rereplic: 18.4µM*; KB-V1 MDR tox: inconclusive

What do the screens show for `CCOC(=O)[C@H]1[C@H]2COc3ccc(Br)cc3[C@@H]2N2C(=O)CN(Cc3ccc(Cl)cc3)C(=O)[C@@]12C`?
IL-1B inflam inh: -11.3; KB-3-1 cytotox: inconclusive; SW480 rereplic: -1.1%; MCF10A rereplic: inconclusive; KB-V1 MDR tox: inactive

How did CN(C)S(=O)(=O)c1cc(NC(=O)CN2CCN(c3ccccc3O)CC2)ccc1Cl do in these assays?
IL-1B inflam inh: -25.5; KB-3-1 cytotox: inactive; SW480 rereplic: 1.7%; MCF10A rereplic: 2.5%; KB-V1 MDR tox: inconclusive

Results for CCOc1ccc(S(=O)(=O)N2CCOCC2)cc1NC(=O)CN1C(=O)NC(C)(c2ccccc2)C1=O (stereo unspecified) ?
IL-1B inflam inh: 3.8; KB-3-1 cytotox: inactive; SW480 rereplic: 1.6%; MCF10A rereplic: 2.0%; KB-V1 MDR tox: inactive

What do the screens show for `Cc1nn2c(=O)cc(COC(=O)COc3ccccc3C)nc2s1`?
KB-3-1 cytotox: inactive; KB-V1 MDR tox: inactive

What do the screens show for `Cc1ccc(-c2nc3ccccc3c(=O)n2NC(=O)COc2ccccc2)cc1`?
IL-1B inflam inh: -4.4; KB-3-1 cytotox: inactive; SW480 rereplic: -12.4%; MCF10A rereplic: -0.6%; KB-V1 MDR tox: inconclusive

What do the screens show for `O=C(C[n+]1ccccc1)Nc1cc(C(F)(F)F)ccc1Cl`?
IL-1B inflam inh: -9.0; KB-3-1 cytotox: inactive; SW480 rereplic: -0.1%; MCF10A rereplic: -0.1%; KB-V1 MDR tox: inactive

Results for CCOc1ccc(CCNC(=O)Cn2c(=O)c3cccn3c3cccnc32)cc1 ?
IL-1B inflam inh: -65.6*; KB-3-1 cytotox: inactive; SW480 rereplic: 4.6%; MCF10A rereplic: -0.1%; KB-V1 MDR tox: inconclusive

Results for O=C(CCCN1C(=O)C2CC=CCC2C1=O)Nc1ccccc1F (stereo unspecified) ?
IL-1B inflam inh: -1.3; KB-3-1 cytotox: inactive; SW480 rereplic: -9.3%; MCF10A rereplic: 6.1%; KB-V1 MDR tox: inactive

How did COc1ccc(-c2nc(C#N)c(N3CCC(C)CC3)o2)cc1 do in these assays?
IL-1B inflam inh: -51.8*; KB-3-1 cytotox: inactive; SW480 rereplic: 22.7%; MCF10A rereplic: 17.0%; KB-V1 MDR tox: inactive

Results for S=C(NCCc1ccccc1)Nc1cccc2cnccc12 ?
IL-1B inflam inh: 54.7; KB-3-1 cytotox: 4.11µM*; SW480 rereplic: -2.3%; MCF10A rereplic: 17.7%; KB-V1 MDR tox: 8.2µM*

What do the screens show for `CCOC(=O)c1c(NC(=O)CSc2nnc(-c3c[nH]c4ccccc34)n2C)sc2c1CCCC2`?
IL-1B inflam inh: -21.0; KB-3-1 cytotox: inconclusive; SW480 rereplic: 3.4%; MCF10A rereplic: 22.1%; KB-V1 MDR tox: inactive

How did CC(C)N(C(=O)[C@H]1CC(CC(=O)NCC23CC4CC(CC(C4)C2)C3)C(=O)N2CCc3c([nH]c4ccccc34)[C@]12C)C(C)C (stereo partly specified) do in these assays?
IL-1B inflam inh: -54.7*; KB-3-1 cytotox: inactive; SW480 rereplic: inconclusive; MCF10A rereplic: -4.5%; KB-V1 MDR tox: inactive

How did CN(CC/C=C1/c2ccccc2CSc2ccccc21)CCCO do in these assays?
IL-1B inflam inh: -57.7*; KB-3-1 cytotox: inactive; SW480 rereplic: inconclusive; MCF10A rereplic: 13.1%; KB-V1 MDR tox: 23.1µM*

What do the screens show for `COc1ccc(/C=C2\SC(=Nc3ccccc3OC)NC2=O)cc1`?
IL-1B inflam inh: inconclusive; KB-3-1 cytotox: inconclusive; SW480 rereplic: inconclusive; MCF10A rereplic: 3.26µM*; KB-V1 MDR tox: inconclusive

What do the screens show for `COc1ccc(C(=O)COC(=O)C(CC(C)C)N2C(=O)c3ccccc3C2=O)cc1` (stereo unspecified)?
IL-1B inflam inh: 0.3; KB-3-1 cytotox: inactive; SW480 rereplic: -8.3%; MCF10A rereplic: -6.9%; KB-V1 MDR tox: 8.2µM*

What do the screens show for `O=C(OCC(=O)N1CCCC1)c1ccc(S(=O)(=O)Nc2ccccc2)cc1`?
IL-1B inflam inh: 130.7; KB-3-1 cytotox: inactive; SW480 rereplic: -5.1%; MCF10A rereplic: 19.8%; KB-V1 MDR tox: inactive

What do the screens show for `Oc1ccc(Nc2nc(NCC3CCCO3)c3ccccc3n2)cc1` (stereo unspecified)?
IL-1B inflam inh: -96.0*; KB-3-1 cytotox: inactive; SW480 rereplic: 14.4%; MCF10A rereplic: inconclusive; KB-V1 MDR tox: inactive

Results for COC(=O)C1=C(C)N(Cc2ccccc2)C(=NCc2cccc(C(F)(F)F)c2)N[C@H]1c1cccc(C(F)(F)F)c1 ?
IL-1B inflam inh: -101.3*; KB-3-1 cytotox: inconclusive; SW480 rereplic: 28.2%[9.22 µM]; MCF10A rereplic: 3.66µM*; KB-V1 MDR tox: inconclusive

What do the screens show for `O=C(NC12CC3CC(CC(C3)C1)C2)c1cc2nc(-c3ccco3)cc(C(F)(F)F)n2n1`?
IL-1B inflam inh: -15.1; KB-3-1 cytotox: inactive; SW480 rereplic: 14.6µM*; MCF10A rereplic: 3.66µM*; KB-V1 MDR tox: inactive

What do the screens show for `CC(C)(C)OC(=O)[C@H](Cc1ccccc1)NC(=O)c1[nH]cnc1C(=O)Nc1cccc(Cl)c1`?
IL-1B inflam inh: -51.4*; KB-3-1 cytotox: inconclusive; SW480 rereplic: 6.8%[9.22 µM]; MCF10A rereplic: 14.6µM*; KB-V1 MDR tox: inconclusive

How did Nc1nc2c(Cl)ccc(Cl)c2s1 do in these assays?
IL-1B inflam inh: 0.4; KB-3-1 cytotox: inactive; SW480 rereplic: inconclusive; MCF10A rereplic: -1.1%; KB-V1 MDR tox: inactive

How did Cc1cn(CC(=O)NCCN2CCOCC2)c(=O)[nH]c1=O do in these assays?
IL-1B inflam inh: 34.0; KB-3-1 cytotox: inactive; SW480 rereplic: -11.8%; MCF10A rereplic: inconclusive; KB-V1 MDR tox: inactive

Screening results: PubChem, National Center for Advancing Translational Sciences (NCATS)
